Values joined by “and” are separate entries in the source; they are usually repeats but may differ in a detail not shown here. Equal values may be shown once. Out of some 300,000 compounds screened, about 480 (0.16%) were called active.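 Rule for the calls: active = inhibition over 29.93%, a cutoff 3 SD above the screen mean, later confirmed by dose response; inconclusive = inhibition over 29.93% but no dose response follow-up; inactive = inhibition at most 29.93% or unconfirmed.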 The list is a sample of the results. Entries with a potency or affinity are not part of this list.
experiment: inhibitors of PhoP regulon expression, primary screen, Salmonella Typhimurium, GFP reporter (AID 1863);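 note: 0% = low Mg2+ inducing control and 100% = high Mg2+ repressing control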; conditions: S. Typhimurium PhoP-regulated promoter GFP reporter, 4 h; at 50 µM; stronger effect = higher value

inhibition, inactive:
COc1ccc(-c2cccc(NC(=O)COc3ccc(Cl)cc3)c2)nn1 -8.03%
CCCCCCCCCC[n+]1cccc(C(=O)N(CC)CC)c1 11%
CCCCCCCC[n+]1cccc(C(=O)N(CC)CC)c1 7.46%
CCC(=O)NC(=S)Nc1ccc(N2CCN(C(=O)c3ccc(Cl)cc3)CC2)cc1 2.66%
CC(=O)/C=C1\SC(CC(=O)O)C(=O)N1c1ccccc1 (configuration not stated) -3.51%
COc1ccc2nc(SCC(N)=O)cc(C)c2c1 -2.01%
CN1CCCC(CN2c3ccccc3Sc3ccccc32)C1 (configuration not stated) 5.69%
CC1CCN(CC(O)CN2c3ccccc3Sc3ccccc32)CC1 (configuration not stated) 11.3%
O=C(O)c1cccc(N/N=C/c2cc(Br)cc(Br)c2O)c1 -5.01%
Cc1c(N=Cc2cc(Br)cc(Br)c2O)cccc1C(=O)O 20.2%
N#CCCn1nc(-c2ccccc2)c2ccccc2c1=O 0.37%
Cc1ccc(N2C(=O)Nc3ccccc3C2(O)C(=O)N2CCN(c3ccccn3)CC2)cc1C (configuration not stated) 1.22%
O=C(CS(=O)(=O)c1ccccc1)NC1CCCCC1 -0.8%
CC(CC(=O)Nc1ccccc1)NCCCN1CCCC1=O (configuration not stated) -13.5%
COc1ccc(C(=O)Nc2ccccc2C(=O)N2CCCCC2C)cc1 (configuration not stated) -7.49%
Cc1ccc(S(=O)(=O)N2CC(=NN=C(N)N)C2)cc1 6.04%
NC(N)=NN=C1CCC(c2ccccc2)CC1 (configuration not stated) -4.95%
COc1ccc(/C=N/NC(=O)c2ccc(COc3ccccc3Cl)o2)cc1 2.77%
CC(=O)Nc1ccc(Nc2nnc(-c3ccc(C)c(S(N)(=O)=O)c3)c3ccccc23)cc1 -2.89%
CC1=C(C)C(=O)C(N2CCOCC2)=CC1=O -8.01%
CC(C)(C)C1=CC(=O)C(N2CCOCC2)=CC1=O -2.73%
CC(NC(=O)COc1ccc(Oc2ccccc2)cc1)C(=O)O (configuration not stated) -6.64%
CC(=O)c1cccc(NC(=O)Nc2ccccc2)c1 4.67%
O=C(NC(c1ccc(Cl)cc1)c1cc(Cl)c2cccnc2c1O)c1cccnc1 (configuration not stated) 6.03%
OCCN1CCN(C(c2cccs2)c2ccc3cccnc3c2O)CC1 (configuration not stated) -47.6%
Oc1c(C(c2ccc(Cl)cc2)N2CCCC2)cc(Cl)c2cccnc12 (configuration not stated) 4.49%
CN1CCN(C(c2cccnc2)c2ccc3cccnc3c2O)CC1 (configuration not stated) -7.68%
CCC(=O)NC(c1ccc(OC)cc1)c1cc(Cl)c2cccnc2c1O (configuration not stated) 2.08%
CN1CCN(C(c2ccc(C(F)(F)F)cc2)c2ccc3cccnc3c2O)CC1 (configuration not stated) 0.72%
COc1ccc(C(NC(C)=O)c2cc(Cl)c3cccnc3c2O)cc1OC (configuration not stated) 3%
CCOC(=O)N1CCN(S(=O)(=O)c2cccc3cccnc23)CC1 -11%
CCC(c1nnnn1C(C)(C)CC)N(CCCN1CCOCC1)Cc1cc2cccc(C)c2[nH]c1=O (configuration not stated) 1.45%
CCn1nc(C)c(/C=N/NC(=O)Cn2nc(C)cc2C)c1C -4.2%
CCCCNC(=O)c1cc(-c2ccc(OC)c(OC)c2)on1 3.01%
Cc1c(C#N)c(N)nc2c3c(sc12)NC(=O)CC3c1ccccc1 (configuration not stated) -5.65%
COc1cccc(NC(=O)c2cc([N+](=O)[O-])ccc2NCc2cccnc2)c1 -4.37%
CCOC(=O)c1cn(CC(=O)Nc2cccc(F)c2)nn1 -11.4%
O=C(Cn1c(C(=O)O)cc2ccccc21)c1ccccc1 -2.79%
Cc1ccc(N2C(=O)N(CC(=O)N3CCOCC3)C(=O)C2C)cc1 (configuration not stated) 2.04%
COC(C(=O)Nc1ccnn1C1CCN(C(=O)c2ccc(C)cc2)CC1)c1ccccc1 (configuration not stated) 5.45%
O=S1(=O)CCOC[C@H](CC2CCCCC2)N1Cc1cccc(C(F)(F)F)c1 9.84%
COc1ccc(C(NC(C)=O)c2cc(Cl)c3cccnc3c2O)cc1 (configuration not stated) 5.56%
CCC(=O)NC(c1cccs1)c1cc(Cl)c2cccnc2c1O (configuration not stated) 14.8%
Oc1c(C(c2ccccn2)N2CCC(Cc3ccccc3)CC2)cc(Cl)c2cccnc12 (configuration not stated) -3.77%
CC(=O)NC(c1ccc(C)cc1)c1cc(Cl)c2cccnc2c1O (configuration not stated) -1.88%
O=C(NC(c1ccccc1)c1cc(Cl)c2cccnc2c1O)c1cccnc1 (configuration not stated) -10.8%
CC(=O)NC(c1ccccc1)c1cc(Cl)c2cccnc2c1O (configuration not stated) 18.9%
CCOc1ccc(C(Nc2cccnc2)c2cc(Cl)c3cccnc3c2O)cc1 (configuration not stated) 3.11%
CCCc1cc(=O)[nH]c(SCC(=O)Nc2ccc(Br)cc2)n1 -7.86%
CC1CCN(S(=O)(=O)c2ccc3c(c2)c(=O)c(C(=O)NCc2ccccc2Cl)cn3C)CC1 5.92%
Cc1ccc(/C=C/C(=O)c2ccccc(=O)c2O)c(C)c1 7.66%
O=C(/C=C/c1ccc(O)c(O)c1)c1ccccc1O -12%
Cc1ccc2occ(/C=C/C(=O)c3ccccc3O)c(=O)c2c1 1.62%
Cc1cccc(/C=C/C(=O)c2cc(Br)ccc(=O)c2O)c1 23.4%
O=C(/C=C/c1ccccc1Cl)c1ccc[nH]1 11.1%
O=C(/C=C/c1ccccc1Cl)c1ccc(O)cc1 2.4%
C=CCNC(=O)CSc1nnc(-c2ccccn2)n1Cc1ccccc1 7.3%
CCOC(=O)c1ccc(NC(=O)c2ccccc2N(C)S(=O)(=O)c2ccccc2)cc1 1.33%
Cc1ncc(CSCC(=O)Nc2cc(C(F)(F)F)ccc2Cl)c(CO)c1O 3.52%
C=C1CCC(OC(C)=O)C2(C)CCC3C(C)C(=O)OC3C12O (configuration not stated) 5.69%
COc1ccc(CN(CCN(C)C)c2ccccn2)cc1 5.26% and 0.005%
CC[N+](C)(C)CCN(Cc1ccc(Cl)cc1)c1ccccn1 1.17%

Source: PubChem BioAssay AID1863 (Southern Research Specialized Biocontainment Screening …, 2009)
